In PubChem BioAssay (NCATS):
Records with an inconclusive call do not appear. The source made the active and inactive calls. Calls come from the whole dose curve; as a rule, active = well fitted curve in the direction sought with a large enough effect; inconclusive = small, poorly fitted or top-dose-only effect, or another doubt; inactive = no such curve, though single readings can be large; an effect the other way counts as inactive or inconclusive.

What was measured:
[1] = system: Zika virus NS2B-NS3 protease (linked); test: 384 well plate NINDS AMC confirmatory qHTS for Zika virus inhibitors (AID 1347163); conditions: Recombinant NS2B-NS3 protease, Ac-VKTGKR-AMC fluorescence; series mostly up to 100 µM; note: nearly all actives have a fitted effect of over 50% in size; note: potency is the fitted concentration of half-maximal effect
Method in brief: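 Enzyme (5, 30 or 60 nM final) first met test compounds for ~15 min. The AMC-tagged peptide Ac-VKTGKR-AMC followed at 30 microM. Fluorescence was then recorded at 25 min and scaled against no-enzyme and no-inhibitor wells.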

[2] = S16 Schwann cell viability assay (CellTiter-Glo assay) (AID 624031); conditions: S16 rat Schwann cells viability, 24 h; series mostly up to 57.5 µM;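 note: native untransfected S16 rat Schwann cells; cellular ATP luminescence as a viability measure; nearly all actives have a fitted effect of over 70% in size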
Method in brief: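 Following overnight culture in 10% FBS DMEM, parental S16 rat Schwann cells are dosed for 24 h at 37 °C. Viability is read as CellTiter-Glo luminescence and expressed as % activity relative to DMSO (0%) and no-cell wells.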

[3] = S16 Schwann cell PMP22 intronic element firefly luciferase assay (AID 624032); conditions: S16 rat Schwann cells, PMP22 element FLuc, 24 h; series mostly up to 57.5 µM; note: nearly all actives have a fitted effect of over 30% in size
Method in brief: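 Rat S16 Schwann cells stably carrying firefly luciferase driven by a PMP22 intronic element, in 10% FBS, treated 24 h at 37 C. ONE-Glo luminescence normalized to PTC124 control and DMSO (0%); curves classed by r2, magnitude and activity.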

7G8 = test: qHTS profiling for inhibitors of Plasmodium falciparum proliferation (AID 504749); note: nearly all actives have a fitted effect of over 60% in size; note: potency is the fitted concentration of half-maximal effect; conditions: P. falciparum in erythrocytes, SYBR Green DNA, 72 h; series mostly up to 12.8 µM
Method in brief: (§1)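 SYBR Green fluorescence (ex 485 nm, em 535 nm) reports parasite DNA after 72 h compound exposure of infected red cells at 0.3% parasitemia, 2.5% hematocrit; signal normalized to 0.29 uM artemisinin and vehicle wells.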

AA1029 = test: as above; conditions: P. falciparum in erythrocytes, SYBR Green DNA, 72 h; series mostly up to 28.7 µM
Method in brief: as §1

CP191 = test: as above; conditions: P. falciparum in erythrocytes, SYBR Green DNA, 72 h; series mostly up to 28.7 µM
Method in brief: as §1

CP217 = test: as above; conditions: P. falciparum in erythrocytes, SYBR Green DNA, 72 h; series mostly up to 28.7 µM
Method in brief: as §1

CP252 = test: as above; conditions: P. falciparum in erythrocytes, SYBR Green DNA, 72 h; series mostly up to 12.8 µM
Method in brief: as §1

CP260 = test: as above; conditions: P. falciparum in erythrocytes, SYBR Green DNA, 72 h; series mostly up to 28.7 µM
Method in brief: as §1

CP291 = test: as above; conditions: P. falciparum in erythrocytes, SYBR Green DNA, 72 h; series mostly up to 28.7 µM
Method in brief: as §1

CP297 = test: as above; conditions: P. falciparum in erythrocytes, SYBR Green DNA, 72 h; series mostly up to 28.7 µM
Method in brief: as §1

CP315 = test: as above; conditions: P. falciparum in erythrocytes, SYBR Green DNA, 72 h; series mostly up to 28.7 µM
Method in brief: as §1

CP335 = test: as above; conditions: P. falciparum in erythrocytes, SYBR Green DNA, 72 h; series mostly up to 12.8 µM
Method in brief: as §1

DIV14 = test: as above; conditions: P. falciparum in erythrocytes, SYBR Green DNA, 72 h; series mostly up to 28.7 µM
Method in brief: as §1

DIV17 = test: as above; conditions: P. falciparum in erythrocytes, SYBR Green DNA, 72 h; series mostly up to 28.7 µM
Method in brief: as §1

ICS = test: as above; conditions: P. falciparum in erythrocytes, SYBR Green DNA, 72 h; series mostly up to 28.7 µM
Method in brief: as §1

JCK = test: as above; conditions: P. falciparum in erythrocytes, SYBR Green DNA, 72 h; series mostly up to 28.7 µM
Method in brief: as §1

N140 = test: as above; conditions: P. falciparum in erythrocytes, SYBR Green DNA, 72 h; series mostly up to 28.7 µM
Method in brief: as §1

TAB165 = test: as above; conditions: P. falciparum in erythrocytes, SYBR Green DNA, 72 h; series mostly up to 28.7 µM
Method in brief: as §1

[4] = target: M-phase phosphoprotein 8 (Homo sapiens) (UniProt Q99549); test: qHTS Validation Assay for Inhibitors for MPP8 Chromodomain Interactions with Methylated Histone Tails (AID 488949); conditions: AlphaScreen MPP8 binding to H3K9me3 peptide; series mostly up to 114 µM;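 note: 50 nM MPP8 with 50 nM peptide preformed then compounds added for 30 min; AlphaScreen signal from MPP8 chromodomain bound to biotinylated H3K9me3 peptide; top concentration of the series differs between compounds; nearly all actives have a fitted effect of over 55% in size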
Method in brief: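 Chemiluminescent proximity assay: histidine-tag capture via nickel acceptor beads, biotin peptide via streptavidin donor beads. Protein and peptide each at 50 nM, pH 7.4, with 30 min incubations at room temperature for complex formation, compound exposure and bead binding.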

Measured: Potency

M-phase phosphoprotein 8 (Homo sapiens), sequence (Q99549 whole entry, looked up): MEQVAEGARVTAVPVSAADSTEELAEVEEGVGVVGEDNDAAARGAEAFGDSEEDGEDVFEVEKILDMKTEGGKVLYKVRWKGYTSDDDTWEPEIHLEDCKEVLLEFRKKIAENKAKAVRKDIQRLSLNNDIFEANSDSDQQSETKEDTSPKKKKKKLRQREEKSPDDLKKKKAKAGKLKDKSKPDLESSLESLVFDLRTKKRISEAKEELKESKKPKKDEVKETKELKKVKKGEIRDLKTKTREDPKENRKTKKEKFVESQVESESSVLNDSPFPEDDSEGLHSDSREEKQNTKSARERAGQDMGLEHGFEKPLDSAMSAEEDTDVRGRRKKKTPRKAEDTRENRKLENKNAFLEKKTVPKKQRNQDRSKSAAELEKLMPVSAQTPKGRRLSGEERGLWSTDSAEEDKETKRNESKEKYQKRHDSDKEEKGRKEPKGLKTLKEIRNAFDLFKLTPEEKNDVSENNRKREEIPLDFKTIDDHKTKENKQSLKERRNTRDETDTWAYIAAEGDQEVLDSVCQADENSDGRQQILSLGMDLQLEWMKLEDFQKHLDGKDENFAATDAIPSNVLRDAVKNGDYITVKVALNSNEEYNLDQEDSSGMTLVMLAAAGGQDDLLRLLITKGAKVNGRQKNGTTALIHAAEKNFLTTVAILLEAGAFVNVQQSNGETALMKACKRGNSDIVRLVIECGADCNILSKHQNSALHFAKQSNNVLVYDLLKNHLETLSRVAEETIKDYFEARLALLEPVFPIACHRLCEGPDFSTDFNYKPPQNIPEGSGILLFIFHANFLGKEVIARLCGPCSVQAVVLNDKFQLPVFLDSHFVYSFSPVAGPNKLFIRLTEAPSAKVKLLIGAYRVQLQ

CN(C)[C@@H]1C(=O)C(C(N)=O)=C(O)[C@]2(O)C(=O)C3=C(O)c4c(O)cccc4[C@@](C)(O)[C@@H]3C[C@@H]12
inactive: [1]

CN(C)C1C(=O)C(C(N)=O)=C(O)[C@@]2(O)C(=O)C3=C(O)c4c(O)ccc(Cl)c4[C@](C)(O)C3CC12 (some centres undefined)
active: [1] 282 µM

CCCC[N+]1(C)C2CC(OC(=O)C(CO)c3ccccc3)CC1C1OC12 (centres undefined)
not listed: [1] | [4]
inactive: all other assays above

CC(C)(O)C1C2OC(=O)C1[C@]1(O)C[C@H]3O[C@]34C(=O)O[C@H]2[C@]14C (some centres undefined) (tested in a mixture with another compound)
not listed: [1] | [2] | [4]
inactive: all other assays above

CCN(CC)C(=O)N[C@@H]1C[C@@H]2c3cccc4[nH]cc(c34)C[C@H]2N(C)C1
inactive: [2] | [3]
active: 7G8 4.47 µM

C[C@H]1C2Cc3ccc(O)cc3[C@]1(C)CCN2CC1CC1
inactive: [4]

Oc1ccc2c3c1O[C@H]1[C@@H](O)CC[C@@]4(O)C(C2)N(CC2CCC2)CCC314 (some centres undefined)
not listed: [1] | [3] | 7G8 | [4]
inactive: all other assays above

C#CCN(C)C(C)Cc1ccccc1 (centres undefined)
inactive: [4]

CC12CCC3C(CCC4=C(O)C(=O)CCC43C)C1CCC2=O (centres undefined)
inactive: [4]
